According to PubChem BioAssay (Tox21):
Results filed as inconclusive are left out. Unmarked numbers belong to inactive results. The call rests on the fitted dose curve; in most records, active means well fitted cell-killing curve with a large enough effect in the repeat runs; inconclusive means weak or mixed curves, or effect the other way; inactive means flat fitted curve, though single readings scatter.

Experiment: qHTS assay to identify small molecule agonists of the TGF-beta/Smad signaling pathway - cell viability counter screen (AID 1346829); further: top concentration of the series differs between compounds; nearly all actives have a fitted effect of over 45% in size
Conditions: SBE-bla HEK293T viability, CellTiter-Glo luminescence, 5 h; series mostly up to 76.8 µM; activity change, negative = cytotoxicity: at the top concentration
From the text: National Center for Advancing Translational Sciences [NCATS]
NIH Chemical Genomics Center [NCGC]
U.S. Environmental Protection Agency [EPA]
National Institutes of Environmental Health Sciences [NIEHS]
National Toxicology Program [NTP]
U.S. Food and Drug Administration [FDA]
Transforming growth factor beta (TGF-beta) superfamily consists of a large number of structurally related dimeric proteins that act as hormones or local mediators in regulating a wide range of biological functions. This superfamily includes TGF-betas themselves, the bone morphogenetic proteins (BMPs) and the activins. These ligands induce oligomerization of serine/threonine receptor kinases and phosphorylate the cytoplasmic signaling molecules of Smad protein family. CellSensor SBE-bla HEK 293T cell line (Life Technologies, Carlsbad, CA), responsive to TGF-beta was used to screen Tox21 10K compound library for identification of agonists/antagonists of the Smad signaling pathway. This cell line contains a beta-lactamase reporter gene under control of the Smad binding element (SBE) stably integrated into HEK 293T cells. Also cytotoxicity of the compounds was tested in parallel by measuring the cell viability using CellTiter-Glo assay system in the same wells.
Tox21 Assay Protocol Summary:
SBE-bla HEK 293T cells were dispensed at 4,000/well in 6 uL of assay medium into black wall/clear-bottom 1536-well plates using a Multidrop Combi (ThermoFisher Scientific, Waltham, MA) dispenser. After the assay plates were incubated at 37 C and 5% CO2 for an overnight, 23 nL of compounds dissolved in DMSO, positive controls or DMSO only was transferred to the assay plate by a Pintool station (Kalypsys, San Diego, CA). The assay plates were incubated at 37 C and 5% CO2 for 5 hr. One uL of LiveBLAzer B/G FRET substrate (Life Technologies) was added using a Flying Reagent Dispenser (FRD, Aurora Discovery, San Diego, CA) and the plates were incubated at room temperature for 2 hr. Fluorescence intensity (405 nm excitation, 460 nm and 530 nm emissions) was measured using an Envision plate reader (PerkinElmer, Shelton, CT). For cytotoxicity read, 4 uL of CellTiter-Glo reagent (Promega Corporation, Madison, WI) was added to each well of the assay plates using FRD. After 30min incubation at room temperature, the luminescence intensity was measured using ViewLux plate reader (PerkinElmer).
On the % scale 0 is the no-effect control and ±100 the full control effect.

Structure (SMILES)	activity change, negative = cytotoxicity
CN(CC1(C)CCCO1)S(=O)(=O)c1ccc(Cl)c(S(N)(=O)=O)c1 (stereo not given)	9.23% [at 35.3 µM]
CC/C=C\CCOC(=O)CCCCC	-8.56%
OCC(CBr)(CBr)CBr	-11.3%
C=CC1CO1 (stereo not given)	2.79%
CC(C)(C)c1ccc(OC(=O)c2ccccc2O)cc1	-16.6%
CC1(C)S[C@@H]2[C@H](NC(=O)C(C(=O)O)c3ccccc3)C(=O)N2[C@H]1C(=O)O (stereo not given in full)	-0.0571% [at 35.3 µM]
CC(C)O	8.4%
O=Cc1ccc(O)c(O)c1O	-12.3% [at 35.3 µM]
CCCCCCn1c(=O)c2c(ncn2C)n(C)c1=O	-6.06% [at 35.3 µM]
OC[C@H]1O[C@@H](O[C@H]2[C@H](O)[C@@H](O)[C@H](O)O[C@@H]2CO)[C@H](O)[C@@H](O)[C@H]1O	0.417%
CC(=O)Oc1cc(C(C)C)c(OCCN(C)C)cc1C	4.75% [at 35.3 µM]
C=CC(C)(O)CC/C=C(\C)CCC=C(C)C (stereo not given)	-4.51%
CCCNC(C)C(=O)Nc1c(C)csc1C(=O)OC (stereo not given)	-8.86% [at 35.3 µM]
Cc1cc2c(s1)Nc1ccccc1N=C2N1CCN(C)CC1	3.9% [at 35.3 µM]
COc1cc(C)ccc1C(C)C	0.0011%
COc1cc(Cl)ccc1Cl	1.16%
CN(C)CCOc1ccccc1Cc1ccccc1	-0.358% [at 35.3 µM]
Cc1ccsc1C(=CCCN1CCC[C@@H](C(=O)O)C1)c1sccc1C	-1.29% [at 35.3 µM]
CCCCc1ccc2nc(NC(=O)OC)[nH]c2c1	-1.73% [at 35.3 µM]
OCCN1CCN(CCO)CC1	7.71%

Structure (SMILES)	activity change, negative = cytotoxicity
CC1(O)CSC(C)(O)CS1 (stereo not given)	0.507%
CCCCCCCCCC/C=C/C#N	-4.5%
C[C@@H]1CN(c2c(F)c(N)c3c(=O)c(C(=O)O)cn(C4CC4)c3c2F)C[C@H](C)N1	-11.5% [at 15.8 µM]
Cc1ccc(C(C)C)cc1O	22.5%
CC1=C(CC(=O)O)c2cc(F)ccc2/C1=C\c1ccc(S(C)(=O)=O)cc1	-0.315% [at 35.3 µM]
CC(=O)OC1C2(C)CCC(C2)C1(C)C (stereo not given)	0.216%
CCCC1CCC(=O)O1 (stereo not given)	1.54%
COc1cc2c(cc1N)oc1ccccc12	5.26%
CC1(C)C(=O)N(Cl)C(=O)N1Br	-15.7%
N#CSCC(=O)O	0.188% [at 35.3 µM]
CN1CCN(N)CC1	-5.5% [at 35.3 µM]
Nc1ccc(Oc2ccc(N)c(N)c2)cc1	20.1%
CCOC(=O)C1CC(=O)C(=C(O)C2CC2)C(=O)C1 (stereo not given)	3.88%
CC(C)(C)c1cccc(O)c1	6.24%
CCCCC(=O)O[C@]1(C(=O)CO)[C@H](C)C[C@H]2[C@@H]3CCC4=CC(=O)C=C[C@]4(C)[C@@]3(F)[C@@H](O)C[C@@]21C	0.389% [at 35.3 µM]
CCOc1ccc(OCC)c(Cl)c1	0.426%
O=C(CCCl)NCc1ccccc1	6.6% [at 35.3 µM]
CCCCCCCCCCCCOCCOS(=O)(=O)O	3.37%
CCC1(C)NC(=O)NC1=O (stereo not given)	8.65%
NCCC(O)(P(=O)(O)O)P(=O)(O)O	2.23% [at 35.3 µM]
